# Several values for one entry are separate records, joined by “and”; a condition that tells them apart may be missing. Equal entries are not always repeated. The whole screen tested about 38,000 compounds, of which about 1,200 (3.2%) showed an effect of 50% or more. The median lay at about -58%. For the sample, strong results were picked, then their nearest neighbours and some compounds at random.
# System: Plasmodium falciparum
# Test: Calibr Malaria Delayed Death Assay SOP
# Type: functional, organism-based
# Parameters: scale not given: in the data most compounds retested in dose-response had high values
# Conditions: concentration 4.99e-06 (unit not given; other assays of the set use mol/L)
Structure (SMILES),Percent Effect (4.99 µM),Percent Effect
Fc1ccc2[nH]c(C3CCCN3Cc3c[nH]cn3)nc2c1 (stereo not drawn),–,80.29%
COc1cc(NC(=O)c2cc(Cl)ccc2F)c(C(=O)N(C)C)cc1OC,–,-86.88%
CC(=O)N1CCCN(C(=O)NCc2cc[nH]n2)CC1,–,-10.61%
COC(=O)c1ccc(C(=O)N2CCC(c3nnc(C)s3)CC2)cc1,–,-39.58%
CCOC(=O)N[C@H]1C[C@@H](C(=O)NCCc2cccc(Cl)c2)N(C)C1,–,-112.6%
CC(C)(C)n1ncc2c1NC(=O)CC2c1c(F)cccc1F (stereo not drawn),–,-175.8%
Cc1nc(C)c(C(=O)Nc2cnn(CC(=O)NC3CCCC3)c2)s1,–,-124.2%
COc1ccc(C[C@H]2CN(C(=O)c3cscn3)CC[C@@H]2OC)cc1,–,-91.5%
CCCn1nc2c(cc1=O)CN(Cc1nc(CCOC)no1)CC2,–,60.93%
CS(=O)(=O)Nc1nn(Cc2ccc(F)cc2)cc1Br,–,-19.12%
Cc1ncsc1C(=O)OCC1CCN(c2ccccc2)C1 (stereo not drawn),–,9.637%
O=C(CCc1ccccc1)NCC1CCN(Cc2ccccc2)CC1,–,43.31%
O=C(O)C(F)(F)F.c1ccc(N2CCCC3(CCN(Cc4cccs4)C3)C2)nc1 (stereo not drawn),–,72.7%
Oc1cccc(-c2cc(C3CCN(Cc4cncnc4)C3)ccn2)c1 (stereo not drawn),–,-16.47%
O=C1CCCN1Cc1nnc2n1CCCN(C(=O)c1ccco1)C2,–,-1.82%
Cc1cccc(C)c1OC1CN(C(=O)C2CCN(C(=O)N(C)C)CC2)C1,–,-10.34%
CN(C)S(=O)(=O)N1CC[C@]2(O)CCN(CCc3cccc(F)c3)C[C@@H]2C1,–,52.04%
COc1ccc(CCNC(=O)NC2CCCC2)cc1OC,–,-80.35%
CN(C)[C@@H]1CCN(c2ncc(F)cn2)[C@H]1Cc1cccnc1.O=C(O)C(F)(F)F.O=C(O)C(F)(F)F,–,-22.18%
CC(C)CC(CO)NS(=O)(=O)Cc1ccon1 (stereo not drawn),–,-57.79%
CCn1nc(C)c(C(=O)N2C[C@@H](CN(C)C)[C@@H](CO)C2)c1C,-17.38% and -19.57%,–
CCn1ncnc1CN1CCc2[nH]cnc2C1c1ccccn1 (stereo not drawn),–,-50.88%
Clc1cccc(CNC2CCN(CCc3ccncc3)CC2)c1,–,91.89%
CN(C)S(=O)(=O)N1CC[C@]2(O)CCN(Cc3cccc(F)c3)C[C@@H]2C1,–,18.33%
Cc1cc(C)c2cc(CNCc3cccnc3)c3nn(C)c(=O)n3c2c1,–,28.22%
CC(C)C(CNCc1cccc2c1OCO2)N1CCOCC1 (stereo not drawn),–,75.82%

Structure (SMILES),Percent Effect (4.99 µM),Percent Effect
Cc1cnccc1N1CCN(C[C@]2(O)CCCN3CCCC[C@@H]32)CC1,–,73.88%
COc1ccc(-c2cc(N)ccn2)c(OC)c1OC,–,-13%
CC(c1cccnc1)N1CCN(CCO)CC1 (stereo not drawn),–,-98.51%
O=C(c1ccsc1)N1CCC2(CC1)CCN(S(=O)(=O)C1CC1)CC2,–,5.88%
c1cnn(CCNCc2cnc(N3CCCC3)nc2)c1,–,-23.83%
Fc1cccc(N2CCCC3(CN(Cc4nccs4)CCO3)C2)c1.O=C(O)C(F)(F)F.O=C(O)C(F)(F)F (stereo not drawn),–,-4.725%
CN(C)c1nc(NCc2ccccc2Cn2cccn2)ncc1F,–,-30.26%
CNc1ncc(CN(C)c2nc(C3CCCC3)nc3c2cnn3C)cn1,–,-13.34%
O=C(NC(CN1CCCC1)c1ccccc1)c1c(O)cc(F)cc1F (stereo not drawn),–,-93.48%
CN(Cc1ccoc1)C(=O)C1(Oc2ccc(Cl)cc2)CCNCC1,–,67.21%
CCCn1ncc(-c2ccnc(NC3CCSC3)n2)c1C (stereo not drawn),–,-9.069%
Cn1nccc1NC(=O)c1cccc(CN2C[C@H]3CC[C@@H](C2)N3)c1,–,-132.7%
Cc1cc(CN2CCC(CNS(=O)(=O)c3ccc(Br)s3)CC2)c(C)o1,–,91.4%
CN(Cc1ccc(N2CCOCC2)cc1)Cc1noc(C(C)(C)C)n1,–,-81.05%
Cl.NC(C(=O)N1CCSc2ccccc2C1)c1ccccc1 (stereo not drawn),–,59.31%
CSc1ccc(C(=O)N2CC(=O)N(CC3CC3)CC(O)C2)cc1 (stereo not drawn),–,-80.98%
COc1ccc(F)c(CN2CCCC(O)(CNCc3ncc[nH]3)C2=O)c1 (stereo not drawn),–,-101.4%
CCOc1ccc2[nH]c(=O)c(CN3CCN(S(N)(=O)=O)CC3)cc2c1,–,-148.7%
c1ccc2sc(N3CCCN(c4ncnc5c4CCNC5)CC3)nc2c1,–,85.14%
CCCNC(=O)CCNc1cncc(-n2nc(C)cc2C)n1,–,-96.17%
Cc1ccc2c(c1)C1(CCNCC1)CC2NC(C)C.Cl.Cl (stereo not drawn),–,-38.07%
CC(C)Cn1c(=O)n(CCn2cc(Cl)cn2)c2cc(C(=O)O)cnc21,–,-13.68%
CC(C)CC(=O)NCCCn1cncn1,–,-49.15%
O=C(O)C(F)(F)F.O=C1[C@H]2CN(S(=O)(=O)c3ccccc3)C[C@H]2CN1Cc1cccnc1,–,0.7029%
Cc1csc2c(=O)n3c(nc12)CCN(C(=O)c1ccnn1C)CC3,–,-147.1%
O=C(O)C(F)(F)F.O=C(O)C(F)(F)F.OCCN1CC2(CCN(c3ccccc3)C2)C1,–,61.64%

Structure (SMILES),Percent Effect (4.99 µM),Percent Effect
O=C(C1CC(=O)N(c2n[nH]c3cc(Br)ccc23)C1)N1CCOCC1 (stereo not drawn),–,-162.5%
CC(=O)Nc1ccc(-n2ccc3nc(N4CCCC4)ncc3c2=O)cc1,–,-5.195%
c1cnn(C2CN(c3nc(-c4ccncc4)nc4c3CCC4)C2)c1,–,-81.86%
COc1ccccc1C(O)Cn1cc(C(=O)NCc2ccco2)nn1 (stereo not drawn),–,-49.33%
COc1nc2c(cc1C(=O)N1CCCCC1c1ccccn1)CCC2 (stereo not drawn),–,-121.2%
COc1ccccc1CN1CC(O)CN(C(=O)OCC(C)C)CC1=O (stereo not drawn),–,-17.94%
CCC(CO)N(Cc1ccc(C(=O)O)cc1)Cc1ccsc1 (stereo not drawn),–,-80.76%
CCc1n[nH]c(C2CN(C(=O)COCC(F)(F)F)CCO2)n1 (stereo not drawn),–,-109.1%
O=C(NCc1cc2n(n1)CCCNC2)C1(c2ccc(Cl)cc2)CCC1,–,-15.95%
COC(=O)c1ccc(CNC(C)(C)c2ccccc2OC)o1,–,-1.138%
CCC(NC(=O)C1CCN(C(C)C)CC1)c1cn2cccnc2n1 (stereo not drawn),–,-73.6%
COCc1ncc(-c2nccn2CCS(C)(=O)=O)cn1,–,-109%
CC1c2ncc(CNC(=O)C3CC3)n2CCN1Cc1ccccn1.O=C(O)C(F)(F)F.O=C(O)C(F)(F)F (stereo not drawn),–,-38.32%
O=S(=O)(NC1=NCN(CCc2cccs2)CN1)c1ccc(Br)cc1,–,-31.17%
COCCn1cc(CC(=O)Nc2cc(C)n(C)n2)c2ccccc21,–,-50.35%
COc1c(CNC2(c3noc(C)n3)CCC2)c(C)nn1C.Cl,–,-62.55%
Cc1ccc2nc(CN3CCC(O)(CN4CCCC4)CC3)cc(O)c2c1,–,-44.54%
COc1c(C)cnc(CN2CCn3c(nnc3C3CC3)C2)c1C,–,-38.06%
CCCn1ncc(CN(Cc2ccsc2)Cc2ccco2)c1C,–,-133.4%
O=C(NCC(=O)N1CCCCC1)c1sccc1C1CC1,–,-52.19%
COC(=O)C(O)C1CCN(Cc2cccc(-n3cccn3)c2)CC1 (stereo not drawn),–,-42.85%
CC(=O)N(Cc1noc(C2CC2)n1)C1CCN(Cc2cc(C)on2)C1 (stereo not drawn),–,-9.487%
CCc1ccc2nc(NCCOCCO)cc(C)c2c1,–,-140.8%
CSCC[C@H](NC(=O)CCn1ccc2c(Cl)cccc21)C(=O)O,–,-54.73%
Cc1nnc([C@@H]2CC[C@@H]3[C@@H](CCN3C3CCC3)O2)o1,–,-20.01%
Cc1cc(C(=O)N2CCn3cc(CN4CCCCC4)nc3C2)no1,–,-18.56%

Structure (SMILES),Percent Effect (4.99 µM),Percent Effect
COc1ccc(C(NCc2cccc(C#N)c2)C2CC2)cc1 (stereo not drawn),–,47.49%
Cn1cccc1C(=O)N1CCCn2nc(CCC(=O)NC3CC3)cc2C1,–,-14.31%
CCn1c(CN(C)Cc2cnc(C)s2)nc2cc(F)ccc21,–,-16.92%
CNc1cc(C)nc(N2C[C@H](NC(=O)C3CCOCC3)[C@@H](C3CC3)C2)n1,–,-47.54%
Cc1ccsc1C(O)CNC(=O)Cc1ccc(F)cc1 (stereo not drawn),–,-29.72%
CN(Cc1ccccc1)CC1CC2(CO1)CN(c1nncs1)C2 (stereo not drawn),–,-3.819%
COc1cc(CCC(=O)NC2CCCN(C)C2)ccc1OCC(F)(F)F (stereo not drawn),–,27.9%
Cc1ccc2c(c1)C(NC(=O)N(C)C)CC21CCN(C)CC1.O=C(O)C(F)(F)F (stereo not drawn),–,-16.75%
CCC1CN(C(=O)c2ccc(O)c(C)c2)CCN1C(C)C (stereo not drawn),–,-125.9%
Cc1[nH]c2c(F)cccc2c1CC(=O)NC1CCCCNC1=O (stereo not drawn),–,-28.67%
Cc1nn(C)c(C)c1C1COCCN1c1ncncc1Br (stereo not drawn),–,-86.62%
Cc1ccc(C(=O)N2CCc3nc4c(C)csc4c(=O)n3CC2)cn1,–,-115%
Fc1ccc(CNCCn2cccn2)c(Cl)c1,–,-121.7%
CC(C)[C@@H]1CN(Cc2ccsc2)C[C@H]1NS(=O)(=O)N(C)C,–,65.02%
Cc1nc(-c2cccnc2)ncc1C(=O)N1CCCC(N(C)C)CC1 (stereo not drawn),–,-60.09%
CCc1cccc(N2CCC(NC(=O)c3ccoc3C)CC2)c1,–,-20.41%
c1ccc2sc(N3CCN(c4ncnc5c4CCC5)CC3)nc2c1,–,-56.68%
Cc1cnc(C(=O)NCC(c2ccc(C)o2)N2CCOCC2)cn1 (stereo not drawn),–,-124.5%
COc1nccc(N2CC[C@@H](N3CCC(O)CC3)[C@H](O)C2)c1C#N,–,-80.42%
COCCCN(C)C(=O)c1cccc(Nc2cnccn2)c1,–,-92.25%
Nc1cccnc1N1CCC(O)CC1,–,-81.29%
Cc1n[nH]cc1CNCc1ccnc(OCC(F)(F)F)c1.Cl,–,-70.94%
O=C(NC[C@H]1CCCC[C@H]1O)c1ccc2nc(-c3ccco3)[nH]c2c1,–,-121.1%
CCOCC1CN(C(=O)Cc2ccccn2)Cc2cnn(CC)c21 (stereo not drawn),–,-151.3%
CC(C)(C)C(=O)NCCNCc1ccc(Cl)c2cccnc12,–,76.99%

# Source: ChEMBL document CHEMBL3988442, “University of Dundee, Small-Polar-MMV Screening Library” (2021)
